Assays:
Assay in all cases: log2 ratio of Biotin-Ahx-Ub-VS probe labelling (fragment/DMSO); higher = less target engagement (more negative = stronger competition), active = hit call of the paper (q ≤ 0.05, log2 ratio ≤ -1)
Settings in all cases: compound concentration: 200 uM; treatment time: 3 h
USP19 = target: T1, USP19 (UniProt O94966)
T1 sequence (whole entry): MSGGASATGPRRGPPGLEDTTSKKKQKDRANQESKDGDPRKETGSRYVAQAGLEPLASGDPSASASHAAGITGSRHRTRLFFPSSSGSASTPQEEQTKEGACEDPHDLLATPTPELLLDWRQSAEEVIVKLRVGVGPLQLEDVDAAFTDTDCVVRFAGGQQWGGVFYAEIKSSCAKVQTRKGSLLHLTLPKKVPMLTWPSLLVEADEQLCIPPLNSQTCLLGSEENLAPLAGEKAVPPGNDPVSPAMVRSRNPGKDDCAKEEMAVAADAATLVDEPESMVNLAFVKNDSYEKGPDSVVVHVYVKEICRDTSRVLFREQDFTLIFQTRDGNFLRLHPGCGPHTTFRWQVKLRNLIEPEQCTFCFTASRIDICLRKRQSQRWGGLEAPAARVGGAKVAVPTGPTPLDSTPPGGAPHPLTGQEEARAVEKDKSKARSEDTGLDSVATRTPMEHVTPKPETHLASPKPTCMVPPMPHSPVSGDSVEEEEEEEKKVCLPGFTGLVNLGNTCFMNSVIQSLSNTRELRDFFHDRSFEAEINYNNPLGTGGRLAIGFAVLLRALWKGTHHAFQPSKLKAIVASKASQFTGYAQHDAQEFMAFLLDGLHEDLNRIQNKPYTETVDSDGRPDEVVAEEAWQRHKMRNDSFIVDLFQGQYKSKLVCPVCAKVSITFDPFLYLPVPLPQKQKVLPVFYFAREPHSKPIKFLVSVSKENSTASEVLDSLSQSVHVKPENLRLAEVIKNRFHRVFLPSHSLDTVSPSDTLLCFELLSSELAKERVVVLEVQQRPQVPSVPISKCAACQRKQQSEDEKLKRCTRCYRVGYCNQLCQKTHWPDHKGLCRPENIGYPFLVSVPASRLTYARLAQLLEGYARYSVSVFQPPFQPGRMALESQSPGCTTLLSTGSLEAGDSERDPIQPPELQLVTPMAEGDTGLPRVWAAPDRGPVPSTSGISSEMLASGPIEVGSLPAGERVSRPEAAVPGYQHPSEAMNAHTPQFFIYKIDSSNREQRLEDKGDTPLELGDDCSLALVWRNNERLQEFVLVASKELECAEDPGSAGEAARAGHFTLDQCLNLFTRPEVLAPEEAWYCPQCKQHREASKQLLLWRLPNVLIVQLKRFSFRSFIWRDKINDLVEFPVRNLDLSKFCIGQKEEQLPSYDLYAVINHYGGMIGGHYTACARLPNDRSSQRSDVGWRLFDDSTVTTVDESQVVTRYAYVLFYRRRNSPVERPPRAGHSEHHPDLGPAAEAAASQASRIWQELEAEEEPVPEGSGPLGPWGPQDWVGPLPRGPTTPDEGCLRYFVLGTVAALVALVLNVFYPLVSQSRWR
Summary of the method: (§1)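 Each value is an average log2 ratio of fragment to vehicle, tested by unpaired t-test. The underlying Spectronaut label-free quantities were global-median-normalised, and only proteins with ≥2 unique peptides were included. Triplicate HEK293T lysate samples (495 µg) were exposed to fragment at 200 µM or vehicle for 3 h, then to Biotin-Ahx-Ub-VS at 0.5 µM final for 1 h, before NeutrAvidin enrichment of labelled DUBs, LysC and trypsin digestion, and diaPASEF LC-MS/MS.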

USP24 = USP24 (UniProt Q9UPU5)
Chain of USP24 (Q9UPU5 whole entry): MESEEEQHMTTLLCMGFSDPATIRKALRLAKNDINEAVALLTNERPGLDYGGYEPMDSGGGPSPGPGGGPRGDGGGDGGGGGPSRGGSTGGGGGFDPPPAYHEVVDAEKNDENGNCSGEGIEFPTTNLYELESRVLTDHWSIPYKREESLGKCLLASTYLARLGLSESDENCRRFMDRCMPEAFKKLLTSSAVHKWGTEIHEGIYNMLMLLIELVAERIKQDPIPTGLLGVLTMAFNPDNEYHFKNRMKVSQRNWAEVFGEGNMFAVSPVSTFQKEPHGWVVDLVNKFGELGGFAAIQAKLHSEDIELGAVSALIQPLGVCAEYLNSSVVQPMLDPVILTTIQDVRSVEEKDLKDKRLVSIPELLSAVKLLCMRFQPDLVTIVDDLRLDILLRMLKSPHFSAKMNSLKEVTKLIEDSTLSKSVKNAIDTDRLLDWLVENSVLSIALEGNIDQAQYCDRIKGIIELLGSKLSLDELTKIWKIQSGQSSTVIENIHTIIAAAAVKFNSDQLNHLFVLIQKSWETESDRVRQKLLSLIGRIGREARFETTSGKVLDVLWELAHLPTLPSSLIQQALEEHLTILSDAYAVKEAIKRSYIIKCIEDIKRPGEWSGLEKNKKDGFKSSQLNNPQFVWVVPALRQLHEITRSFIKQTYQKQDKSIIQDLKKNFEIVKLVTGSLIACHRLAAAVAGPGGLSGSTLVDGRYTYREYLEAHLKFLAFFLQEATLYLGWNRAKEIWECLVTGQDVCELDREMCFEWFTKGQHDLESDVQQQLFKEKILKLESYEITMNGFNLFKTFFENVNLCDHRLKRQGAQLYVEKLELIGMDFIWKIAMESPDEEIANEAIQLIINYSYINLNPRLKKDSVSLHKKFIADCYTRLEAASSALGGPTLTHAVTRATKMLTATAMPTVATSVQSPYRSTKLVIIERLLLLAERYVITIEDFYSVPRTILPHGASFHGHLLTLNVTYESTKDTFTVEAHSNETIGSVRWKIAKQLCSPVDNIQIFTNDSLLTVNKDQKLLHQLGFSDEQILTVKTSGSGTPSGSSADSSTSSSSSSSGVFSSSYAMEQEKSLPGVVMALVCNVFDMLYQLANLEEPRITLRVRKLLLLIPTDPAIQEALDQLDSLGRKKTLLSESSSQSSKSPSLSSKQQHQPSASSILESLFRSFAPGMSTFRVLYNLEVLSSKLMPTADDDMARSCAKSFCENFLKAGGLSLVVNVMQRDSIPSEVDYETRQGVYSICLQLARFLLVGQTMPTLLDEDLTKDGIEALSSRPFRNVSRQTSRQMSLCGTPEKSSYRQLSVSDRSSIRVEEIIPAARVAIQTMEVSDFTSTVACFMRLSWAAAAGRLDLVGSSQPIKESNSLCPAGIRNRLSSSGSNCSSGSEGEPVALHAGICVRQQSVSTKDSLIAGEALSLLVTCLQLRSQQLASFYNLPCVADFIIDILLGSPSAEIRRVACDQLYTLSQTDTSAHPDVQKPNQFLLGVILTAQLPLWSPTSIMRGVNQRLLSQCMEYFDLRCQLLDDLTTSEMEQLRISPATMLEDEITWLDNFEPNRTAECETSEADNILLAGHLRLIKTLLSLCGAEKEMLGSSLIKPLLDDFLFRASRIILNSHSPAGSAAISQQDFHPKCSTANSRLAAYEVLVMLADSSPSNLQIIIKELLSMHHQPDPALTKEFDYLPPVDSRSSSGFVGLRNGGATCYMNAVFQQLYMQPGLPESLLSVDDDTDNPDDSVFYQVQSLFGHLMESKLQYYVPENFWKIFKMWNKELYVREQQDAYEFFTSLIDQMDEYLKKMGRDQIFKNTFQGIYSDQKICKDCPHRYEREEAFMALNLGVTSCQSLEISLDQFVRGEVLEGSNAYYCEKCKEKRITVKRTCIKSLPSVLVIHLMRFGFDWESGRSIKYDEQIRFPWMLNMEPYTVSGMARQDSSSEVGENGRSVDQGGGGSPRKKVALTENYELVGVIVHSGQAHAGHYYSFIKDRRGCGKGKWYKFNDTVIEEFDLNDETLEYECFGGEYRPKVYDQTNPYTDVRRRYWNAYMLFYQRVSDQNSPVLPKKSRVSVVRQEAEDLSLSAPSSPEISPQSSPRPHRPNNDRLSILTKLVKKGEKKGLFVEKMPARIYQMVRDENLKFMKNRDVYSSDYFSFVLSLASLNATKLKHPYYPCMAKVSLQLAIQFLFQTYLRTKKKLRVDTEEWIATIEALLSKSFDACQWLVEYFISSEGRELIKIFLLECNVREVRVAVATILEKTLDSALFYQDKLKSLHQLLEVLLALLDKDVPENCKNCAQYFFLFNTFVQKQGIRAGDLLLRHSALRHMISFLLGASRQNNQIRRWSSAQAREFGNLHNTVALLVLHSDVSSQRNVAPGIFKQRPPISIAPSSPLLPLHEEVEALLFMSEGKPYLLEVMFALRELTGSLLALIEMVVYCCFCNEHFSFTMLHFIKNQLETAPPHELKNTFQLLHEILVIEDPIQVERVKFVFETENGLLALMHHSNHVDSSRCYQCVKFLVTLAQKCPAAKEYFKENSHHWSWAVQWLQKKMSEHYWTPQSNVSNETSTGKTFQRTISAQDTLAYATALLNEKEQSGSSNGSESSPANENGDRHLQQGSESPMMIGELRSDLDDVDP
Summary of the method: as §1

USP25 = target: T2, USP25 (UniProt Q9UHP3)
T2 sequence (whole entry): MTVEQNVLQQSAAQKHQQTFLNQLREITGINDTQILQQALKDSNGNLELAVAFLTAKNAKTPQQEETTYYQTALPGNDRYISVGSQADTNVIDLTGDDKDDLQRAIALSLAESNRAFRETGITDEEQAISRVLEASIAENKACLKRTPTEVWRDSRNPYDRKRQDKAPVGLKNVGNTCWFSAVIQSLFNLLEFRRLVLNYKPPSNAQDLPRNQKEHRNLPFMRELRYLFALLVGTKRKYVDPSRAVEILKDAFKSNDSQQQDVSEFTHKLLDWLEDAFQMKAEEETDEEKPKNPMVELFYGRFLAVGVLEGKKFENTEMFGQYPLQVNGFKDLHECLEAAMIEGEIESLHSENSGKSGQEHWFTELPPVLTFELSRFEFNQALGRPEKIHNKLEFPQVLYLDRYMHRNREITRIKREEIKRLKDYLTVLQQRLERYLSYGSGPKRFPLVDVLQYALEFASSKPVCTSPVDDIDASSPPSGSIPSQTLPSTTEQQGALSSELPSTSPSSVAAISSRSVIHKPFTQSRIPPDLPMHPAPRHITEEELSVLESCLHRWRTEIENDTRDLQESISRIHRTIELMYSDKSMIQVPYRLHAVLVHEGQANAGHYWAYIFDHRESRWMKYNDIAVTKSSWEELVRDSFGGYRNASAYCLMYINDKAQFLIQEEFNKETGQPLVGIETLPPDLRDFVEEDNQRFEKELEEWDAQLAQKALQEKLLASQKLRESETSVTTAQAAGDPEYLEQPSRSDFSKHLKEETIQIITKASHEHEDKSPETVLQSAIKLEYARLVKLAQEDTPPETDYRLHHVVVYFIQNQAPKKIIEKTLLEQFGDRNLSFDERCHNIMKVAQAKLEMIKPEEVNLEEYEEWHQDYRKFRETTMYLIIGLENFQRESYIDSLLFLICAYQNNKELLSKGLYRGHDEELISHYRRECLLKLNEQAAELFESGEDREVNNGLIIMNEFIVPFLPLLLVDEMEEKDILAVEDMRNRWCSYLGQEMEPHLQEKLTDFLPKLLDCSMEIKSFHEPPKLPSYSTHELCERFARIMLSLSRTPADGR
Summary of the method: as §1

USP28 = target: T3, USP28 (UniProt Q96RU2)
T3 sequence (whole entry): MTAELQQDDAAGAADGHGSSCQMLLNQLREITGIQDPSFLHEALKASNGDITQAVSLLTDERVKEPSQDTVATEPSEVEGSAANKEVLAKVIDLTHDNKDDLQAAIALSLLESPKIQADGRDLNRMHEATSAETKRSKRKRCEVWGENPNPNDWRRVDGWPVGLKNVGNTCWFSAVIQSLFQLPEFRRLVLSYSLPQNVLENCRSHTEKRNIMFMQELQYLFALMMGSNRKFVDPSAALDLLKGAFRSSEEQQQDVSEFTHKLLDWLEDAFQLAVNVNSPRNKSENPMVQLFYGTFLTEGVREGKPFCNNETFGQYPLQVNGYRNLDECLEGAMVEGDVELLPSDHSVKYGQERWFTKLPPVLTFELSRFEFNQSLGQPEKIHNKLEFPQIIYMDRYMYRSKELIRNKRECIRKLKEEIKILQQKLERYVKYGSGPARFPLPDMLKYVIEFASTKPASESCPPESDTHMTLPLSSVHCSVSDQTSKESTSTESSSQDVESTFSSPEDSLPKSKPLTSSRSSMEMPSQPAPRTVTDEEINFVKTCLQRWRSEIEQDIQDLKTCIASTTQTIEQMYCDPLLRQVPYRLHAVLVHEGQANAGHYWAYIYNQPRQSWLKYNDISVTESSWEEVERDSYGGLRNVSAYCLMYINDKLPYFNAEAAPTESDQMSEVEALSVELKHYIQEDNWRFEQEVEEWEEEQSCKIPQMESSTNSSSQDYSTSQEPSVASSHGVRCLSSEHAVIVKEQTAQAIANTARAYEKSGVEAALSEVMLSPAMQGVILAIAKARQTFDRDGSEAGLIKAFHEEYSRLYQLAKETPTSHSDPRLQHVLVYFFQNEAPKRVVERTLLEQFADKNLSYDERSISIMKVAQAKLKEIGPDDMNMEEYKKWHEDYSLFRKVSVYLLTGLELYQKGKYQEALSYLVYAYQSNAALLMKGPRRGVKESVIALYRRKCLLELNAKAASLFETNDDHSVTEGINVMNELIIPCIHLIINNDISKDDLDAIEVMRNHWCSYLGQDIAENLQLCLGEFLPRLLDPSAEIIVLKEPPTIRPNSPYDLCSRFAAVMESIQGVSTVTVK
Summary of the method: as §1

Measured: log2 ratio of Biotin-Ahx-Ub-VS probe labelling

CN(CCC(O)c1ccc(Br)cc1)C(=O)CCl (centres undefined)
inactive: USP19 -0.439 | USP24 -0.901 | USP25 -0.071 | USP28 -0.457
